Sampled rows, rich in hits. Any-hit rate of the full collection: about 19%.
TDP1 inh – qHTS Assay for Inhibitors of Tyrosyl-DNA Phosphodiesterase (TDP1) | recombinant TDP1, AlphaScreen DNA substrate cleavage | Potency, µM (top dose mostly 130 µM), inactives show at the highest dose activity change, negative = inhibition, usual class: inhibitors | 0.28% of 350,000 active | AID 485290, 2010; note: potency is the fitted concentration of half-maximal effect; nearly all actives have a fitted effect of over 40% in size
Target sequence (Q9NUW8 whole entry, looked up): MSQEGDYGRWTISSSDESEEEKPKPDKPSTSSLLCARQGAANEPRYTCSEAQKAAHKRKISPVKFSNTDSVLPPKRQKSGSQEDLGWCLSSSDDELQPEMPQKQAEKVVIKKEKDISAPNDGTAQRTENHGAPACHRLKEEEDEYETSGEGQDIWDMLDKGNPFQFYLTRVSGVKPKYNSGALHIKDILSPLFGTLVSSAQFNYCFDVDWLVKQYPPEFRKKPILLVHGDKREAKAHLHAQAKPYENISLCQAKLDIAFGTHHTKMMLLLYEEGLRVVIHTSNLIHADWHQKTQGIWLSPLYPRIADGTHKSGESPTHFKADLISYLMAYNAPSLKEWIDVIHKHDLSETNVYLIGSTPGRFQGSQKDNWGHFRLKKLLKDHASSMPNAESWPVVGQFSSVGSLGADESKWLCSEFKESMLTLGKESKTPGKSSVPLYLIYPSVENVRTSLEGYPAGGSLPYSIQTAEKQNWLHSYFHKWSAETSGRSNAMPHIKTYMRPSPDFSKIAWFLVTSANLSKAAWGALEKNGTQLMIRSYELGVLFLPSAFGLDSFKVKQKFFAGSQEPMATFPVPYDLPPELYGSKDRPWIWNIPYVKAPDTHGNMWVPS
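Steps: enzyme plus compound, 15 min RT; add biotin/phosphotyrosine-FITC oligonucleotide (15 nM final), react 5 min; add donor/acceptor beads (10 ug/ml final), 10 min; read AlphaScreen. Tdp1 at 1 nM final.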
ELG1 repair inh – qHTS screen for small molecules that inhibit ELG1-dependent DNA repair in human embryonic kidney (HEK293T) cells expressing luciferase-tagged ELG1; HEK293T ELG1-luciferase reporter, luminescence, 16 h; DNA damage induced by 5-fluorouridine; Potency, µM (doses to about 46.1 µM), without a hit: at the highest dose activity change, negative = inhibition, usual class: inhibitors; 2.3% of 330,000 active; AID 504467, 2011; note: potency is the fitted concentration of half-maximal effect; nearly all actives have a fitted effect of over 55% in size
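Quantitative HTS, concentration-response format. 2,000 cells/well co-treated with 5-fluorouridine and compound, 16 hr in 5% CO2 at 37 °C; ONE-Glo luminescence read after 30 min.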
Giardia kill – Small Molecules that selectively kill Giardia lamblia: qHTS; Giardia lamblia trophozoite viability; 0.15% of 340,000 active; activity change, % at 7.66 µM, hits read low; in the data active = activity change below about -80%; inconclusive = between about -30% and that limit;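 note: parasites exposed to compound for two days anaerobically before the ATP read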
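Compounds were tested on trophozoites seeded at 100 cells/well and held 48 hrs at 37 deg C anaerobically. An ATP-based luminescent kit measured the remaining live cells.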
DT40 TDP1 CPT – qHTS for Inhibitors of human tyrosyl-DNA phosphodiesterase 1 (TDP1): qHTS in cells in presence of CPT. Potency, µM (doses to about 46.2 µM), for the others: at the top dose activity change, negative = growth inhibition, most hits filed as inhibitors. chicken DT40 Tdp1-/-;hTDP1 cells + 20 nM CPT, ATP luminescence, 48 h. 12% of 420,000 active; note: potency is the fitted concentration of half-maximal effect; nearly all actives have a fitted effect of over 55% in size
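Cell growth measured by CellTiter-Glo luminescence after a minimum 48 h, 37 C compound exposure with 20 nM CPT in Tdp1-knockout DT40 cells stably expressing hTDP1, seeded 400/well; qHTS titration format.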
IL-1B inflam inh – qHTS for Inhibitors of Inflammasome Signaling: IL-1-beta AlphaLISA Primary Screen; THP-1 LPS/ATP IL-1B secretion, AlphaLISA, 16 h; stronger effect = lower value; activity change, % at 57.5 µM; 4.7% of 360,000 active; AID 743279, 2014; in the data active = activity change below about -50%; inconclusive = mostly about -30% to -49%
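THP-1 cells pretreated 1 hr with compounds (up to 57.5 uM final), then stimulated with LPS (250 ng/mL final) plus ATP (1.25 mM final); secreted IL-1B measured by AlphaLISA after 16 hr, decreased signal indicating inhibition.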
TDP1 cell noCPT – qHTS for Inhibitors of human tyrosyl-DNA phosphodiesterase 1 (TDP1): qHTS in cells in absence of CPT; DT40 Tdp1-/- hTDP1 cells, no CPT, ATP luminescence, 48 h; Potency, µM (series often up to 46.2 µM), without a hit: at the highest dose activity change, negative = growth inhibition, actives largely listed as inhibitors; 15% of 420,000 active; AID 686978, 2013; note: potency is the fitted concentration of half-maximal effect; nearly all actives have a fitted effect of over 55% in size
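Stably hTDP1-transfected Tdp1-null chicken DT40 cells were treated with library compounds minus camptothecin and grown for at least 48 hr at 37 °C, after which cellular ATP was quantified by luminescence.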
An asterisk follows results filed as active; ? = inconclusive; · = not tested or not shown; [ ] = dose if it differs, or a comment. Unless noted, calls come from the whole dose curve; as a rule, active = well fitted curve in the direction sought with a large enough effect; inconclusive = small, poorly fitted or top-dose-only effect, or another doubt; inactive = no such curve, though single readings can be large; an effect the other way counts as inactive or inconclusive. % is set by controls: 0 for no effect and ±100 for the full control effect.

SMILES	TDP1 inh	ELG1 repair inh	Giardia kill	DT40 TDP1 CPT	IL-1B inflam inh	TDP1 cell noCPT
Cc1cc(C)nc(/N=C(\N)Nc2ccc(C)c([N+](=O)[O-])c2)n1	2%	0%	21	10µM*	-112*	13µM*
COC(=O)c1cc2sc(Cl)cc2n1Cc1nc(-c2ccccc2C)oc1C	-2%	·	·	7%	·	9%
Cn1cccc1Cc1nnc(SCC(=O)Nc2nccs2)n1CCc1ccccc1	0%	?	24	21µM*	?	?
CN(CC(=O)NCCc1ccc(S(N)(=O)=O)cc1)S(=O)(=O)c1cccc2nsnc12	3%	3%	17	-24%	42	8%
CCCCn1c(N2CCC(Cc3ccccc3)CC2)nc2c1c(=O)[nH]c(=O)n2C	6%	?	10	23µM*	?	21µM*
CN1C(=O)/C(=C/c2cccc([N+](=O)[O-])c2)C(=O)N1c1ccccc1	·	?	?	?	-19	?
COc1cc2c(cc1OC)CN(C(=O)CCOc1ccccc1C)CC2	9%	?	-14	?	37	21µM*
CN1C(=O)c2cccc(NC(=O)CCc3ccccc3)c2C1=O	2%	-6%	1	4%	55	-9%
COc1ccc(CNC(=O)CN(C(=O)CCC(=O)Nc2nccs2)c2ccc(C)cc2)cc1	-1%	-6%	-4	-29%	27	?
Cc1nc(SCC(=O)N(C)Cc2ccco2)c2c(C)c(C)sc2n1	3%	?	-4	16µM*	-5	?
Cc1ccc(Cl)cc1-n1ncc2c(NC3CCCCCC3)ncnc21	5%	·	·	21µM*	·	21µM*
Cc1cc2c(cc1S(=O)(=O)N1CC(C)CC(C)C1)OCC(=O)N2 (stereo not given)	·	3%	13	-4%	15	-5%
O=C(NCCO)C(=O)Nc1c2c(nn1-c1ccc(F)cc1)CSC2	8%	·	·	-7%	·	-2%
Cc1cc(C)nc(NNC2=CC(=[N+]3CCCC3)CCC2)n1	5%	16%	8	-21%	-10	?
COCCN(CCOC)c1ncnc2c1c(-c1ccccc1)cn2-c1ccc(C)c(Cl)c1	-3%	·	·	?	·	?
CC(C)(C)C1CCc2c(sc(NC(=O)c3cccc(Cl)c3)c2C(N)=O)C1 (stereo not given)	·	·	·	-3%	·	-1%
CON(C)C(=O)c1nnc2c(n1)[nH]c1ccccc12	7%[21 µM]	·	·	·	·	·
CC1=CCC(C(=O)O)C(C(=O)Nc2ccc(-c3nc4ccc(C)cc4s3)cc2)C1 (stereo not given)	25µM*	?	-3	-3%	-14	-11%
CC(=O)Nc1ccc(-c2csc(NC(=O)Cc3cccc(F)c3)n2)cc1	14%	18µM*	6	?	?	23µM*
CCN(CC)S(=O)(=O)c1ccc(OC)c(NC(=O)c2cc([N+](=O)[O-])ccc2N2CCOCC2)c1	·	·	·	?	-4	16µM*
Cc1ccc(N2C(=O)c3ccccc3C2C(=O)c2ccc(C)c(C)c2O)cc1 (stereo not given)	8%	10%	-4	?	-22	18µM*
COc1ccc(OC)c(Nc2cc(C)c3ccccc3n2)c1	·	10%	-14	?	-6	?

Screening data (PubChem)
